Usually inhibition stands for the relative decrease from the control value, in per cent.

These results are taken from PubChem BioAssay.

This is one part of the list. The source made the active and inactive calls.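 Rule for the calls, unless noted: active = mean inhibition above about 50% in the one-dose retest (limit read from the data); inactive = the rest.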

The target in assay [1] is Sentrin-specific protease 8 (Homo sapiens) (UniProt Q96LD8). Briefly: SENP8 protease inhibitors, retest, confirmation, biochemical, luminescence, single concentration (AID 488912;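 active = mean inhibition across replicates above about 50%, limit read from the data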). Particulars: Recombinant SENP8, Z-RLRGG-aminoluciferin luminescence, 60 min; at 12.5 µM; hits give high values.
Assay [2] deals with Sentrin-specific protease 6 (Homo sapiens) (UniProt Q9GZR1). As to the kind of experiment: SENP6 protease inhibitors, confirmation, biochemical, luminescence, single concentration (AID 488915). Particulars: recombinant SENP6, Z-RLRGG-aminoluciferin luminescence; at 12.5 µM; hits give high values.
Assay [3] addresses Sentrin-specific protease 7 (Homo sapiens) (UniProt Q9BQF6). As to the kind of experiment: SENP7 protease inhibitors, retest, confirmation, biochemical, luminescence, single concentration (AID 488917). As to conditions: recombinant SENP7, Z-RLRGG-aminoluciferin luminescence, 40 min; at 12.5 µM; hits give high values.
Another assay concerns the target Caspase-3 (Homo sapiens) (UniProt P42574). Briefly: caspase-3 protease inhibitors, confirmation, selectivity assay for SENP inhibitor project, biochemical, single concentration (AID 488918;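 active = mean inhibition above about 50%, limit read from the data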;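 note: plate controls were enzyme with DMSO for no effect and wells without caspase-3 for full effect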). Particulars: purified caspase-3, Z-DEVD-aminoluciferin luminescence, 60 min; at 12.5 µM; hits give high values.
The nature of assay [4]: luciferase luminescence interference by compounds, confirmation, artefact control for SENP inhibitor project, biochemical, single concentration, SENP8 reaction pre-completed (AID 488919;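 active = mean inhibition above about 50% when retested at one dose, limit read from the data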;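 note: plate controls were DMSO wells with completed reaction for no effect and substrate without enzyme for full effect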). As to conditions: Pre-incubated SENP8/Z-RLRGG-aminoluciferin, at 12.5 µM, hits give high values.

Sentrin-specific protease 6 (Homo sapiens), sequence (Q9GZR1 628-1112 limits assumed): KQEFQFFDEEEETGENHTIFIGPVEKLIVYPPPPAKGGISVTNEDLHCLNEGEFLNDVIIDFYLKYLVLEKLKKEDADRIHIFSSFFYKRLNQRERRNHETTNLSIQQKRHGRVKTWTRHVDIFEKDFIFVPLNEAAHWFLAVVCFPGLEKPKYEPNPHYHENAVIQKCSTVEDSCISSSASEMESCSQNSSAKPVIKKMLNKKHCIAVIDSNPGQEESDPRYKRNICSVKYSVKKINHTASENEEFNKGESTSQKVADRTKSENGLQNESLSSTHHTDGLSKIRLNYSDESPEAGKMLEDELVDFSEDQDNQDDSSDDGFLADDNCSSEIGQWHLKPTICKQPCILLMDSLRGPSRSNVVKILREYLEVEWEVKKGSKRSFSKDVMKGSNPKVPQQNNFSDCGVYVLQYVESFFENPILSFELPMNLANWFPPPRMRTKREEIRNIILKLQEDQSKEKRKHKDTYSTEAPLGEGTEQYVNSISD
Caspase-3 (Homo sapiens), sequence (P42574 28-227 limits assumed): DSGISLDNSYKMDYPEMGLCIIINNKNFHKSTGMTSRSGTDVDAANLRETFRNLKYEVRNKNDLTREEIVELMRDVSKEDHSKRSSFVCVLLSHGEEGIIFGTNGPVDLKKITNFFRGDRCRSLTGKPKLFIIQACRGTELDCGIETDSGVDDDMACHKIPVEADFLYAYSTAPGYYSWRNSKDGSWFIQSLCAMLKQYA
Sentrin-specific protease 7 (Homo sapiens), sequence (Q9BQF6 706-1050 limits assumed): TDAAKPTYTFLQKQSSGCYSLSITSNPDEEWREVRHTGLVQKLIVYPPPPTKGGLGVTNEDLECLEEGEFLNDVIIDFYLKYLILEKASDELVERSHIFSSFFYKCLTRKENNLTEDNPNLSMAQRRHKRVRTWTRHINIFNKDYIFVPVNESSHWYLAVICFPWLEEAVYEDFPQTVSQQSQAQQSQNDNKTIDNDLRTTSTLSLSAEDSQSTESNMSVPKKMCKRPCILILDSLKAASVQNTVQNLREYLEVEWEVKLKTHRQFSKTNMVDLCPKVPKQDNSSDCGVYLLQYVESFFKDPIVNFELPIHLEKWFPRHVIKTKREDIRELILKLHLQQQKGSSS
Sentrin-specific protease 8 (Homo sapiens), sequence (Q96LD8 whole entry, looked up): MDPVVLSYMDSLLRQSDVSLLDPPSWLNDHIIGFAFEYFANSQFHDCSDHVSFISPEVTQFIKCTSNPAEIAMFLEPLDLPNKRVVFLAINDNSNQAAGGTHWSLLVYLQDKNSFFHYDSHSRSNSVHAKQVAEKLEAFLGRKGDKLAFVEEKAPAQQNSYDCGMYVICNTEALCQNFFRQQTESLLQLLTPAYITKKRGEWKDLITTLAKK

Take `COc1ccc(/C=N/Nc2ccccc2C(=O)O)cc1`: the inhibition was 97.3% (active) in assay [1]; 97.5% (active) in assay [2]; 103% (active) in assay [3]; 96% (active) with Caspase-3 (Homo sapiens); 97.6% (active) in assay [4].
Taken in the same sequence, the figures for `Cc1ccccc1C(=O)Nc1ccc(N2CCCCCC2)cc1` were 73.8% (active), 72.6% (active), 91.7% (active), 67.2% (active) and 51.9% (active).
On the same counts, the results for `CC(=O)N1C(=O)/C(=C2\SC(=S)N(NC(=O)c3ccc(O)cc3)C2=O)c2ccccc21` are 25.6% (inactive), 79.1% (active), 25.2% (inactive), 10.3% (inactive) and 3.7% (inactive).
Taken in the same sequence, the figures for `O=C(Nc1cccc2ccccc12)c1onc2c1CCCC2` were -4.7% (inactive), 75% (active), 93.2% (active), 78.6% (active) and 81.4% (active).
Take `CCOC(=O)c1sc(NC(=O)c2ccncc2)nc1C`: the inhibition was 0.5% (inactive) in assay [1]; 74.8% (active) in assay [2]; 90.8% (active) in assay [3]; 84.4% (active) in the assay with Caspase-3 (Homo sapiens); 20% (inactive) in assay [4].
On the same counts, the results for `CC(OC(=O)c1ccc2ccccc2n1)C(=O)c1ccccc1` (stereo not given) are 54.3% (active), 50% (inactive), 87.7% (active), 75% (active) and 64.5% (active).
Taken in the same sequence, the figures for `Cn1cccc1C(=O)OCC(=O)c1ccc(Br)s1` were 78.3% (active), 78.3% (active), 95.5% (active), 77.3% (active) and 54.7% (active).
Taken in the same sequence, the figures for `Cc1ccnc(NC(=O)c2ccoc2C)c1` were 85.8% (active), 88.9% (active), 97.1% (active), 95.6% (active) and 80.1% (active).
For `CCN1CC=C2C(C#N)=C(N)C(C#N)(C#N)[C@H](c3ccoc3)[C@H]2C1`, the inhibition was -12.3% (inactive) in assay [1]; -5.5% (inactive) in assay [2]; -13.6% (inactive) in assay [3]; 1.7% (inactive) with Caspase-3 (Homo sapiens); -10.5% (inactive) in assay [4].
As to `O=C1/C(=C/c2cccs2)CCC1C1CCCC1` (stereo not given), the inhibition in assay [1] is 50.9% (active); in assay [2], 52.1% (active); in assay [3] it was 50.7% (active); with Caspase-3 (Homo sapiens), 60.9% (active); in assay [4] it was 36.6% (inactive).
Taken in the same sequence, the figures for `O=C(Nc1ccc(F)cc1)c1cc2c(s1)CCCC2` were 93.3% (active), 93.7% (active), 101% (active), 84% (active) and 84.2% (active).
Taken in the same sequence, the figures for `Cc1cc(NC(=O)c2ccc(F)cc2)ccc1NC(=O)c1ccco1` were 78.9% (active), 73.5% (active), 93% (active), 88.6% (active) and 14.8% (inactive).
With `CN1C(=O)/C(=C\c2cc(Br)cs2)c2ccccc21`, the inhibition in assay [1] was 27.2% (inactive); in assay [2], 42.4% (inactive); in assay [3] it was 23% (inactive); with Caspase-3 (Homo sapiens) it was 18% (inactive); in assay [4] it was 12.1% (inactive).
On the same counts, the results for `Cc1cc(NC(=O)Nc2ccccc2[N+](=O)[O-])no1` are 46% (inactive), 40.1% (inactive), 77.2% (active), 70.8% (active) and 41.3% (inactive).
Taken in the same sequence, the figures for `CCn1nccc1C(=O)Nc1ccc(Cl)c(Cl)c1` were 61.1% (active), 57.7% (active), 80.6% (active), 35.5% (inactive) and 66.5% (active).
Taken in the same sequence, the figures for `c1csc(-c2nc(-c3ccncc3)no2)c1` were 19.7% (inactive), 47.2% (inactive), 83.4% (active), 80.4% (active) and 42.1% (inactive).
Take `Fc1ccccc1-c1cc2cc3c(cc2cn1)OCO3`: the inhibition is 49.5% (inactive) in assay [1]; 79.9% (active) in assay [2]; 79.1% (active) in assay [3]; 51.6% (active) in the assay with Caspase-3 (Homo sapiens); 7.4% (inactive) in assay [4].
As to `Brc1ccc(-c2nnc(-c3ccccc3)o2)o1`, the inhibition was 25.1% (inactive) in assay [1]; 50.8% (active) in assay [2]; 80.1% (active) in assay [3]; 62.9% (active) with Caspase-3 (Homo sapiens); 19.1% (inactive) in assay [4].
On the same counts, the results for `Cc1cc(C(=O)Nc2nnc(C3CC3)s2)c(C)s1` are 63.4% (active), 80.8% (active), 94.1% (active), 83.7% (active) and 16.4% (inactive).
On the same counts, the results for `CC(C)CCNC(=O)c1ccc2c(Cl)c3c(nc2c1)CCC3` are 84.1% (active), 88.3% (active), 97.4% (active), 57.1% (active) and 52.5% (active).
With `O=c1c2c(nc3cc(-c4cccc(Cl)c4)[nH]n13)CCCC2`, the inhibition was -9.4% (inactive) in assay [1]; 0% (inactive) in assay [2]; 21.5% (inactive) in assay [3]; 41.6% (inactive) with Caspase-3 (Homo sapiens); -4.6% (inactive) in assay [4].
Taken in the same sequence, the figures for `Cc1ccc(S(=O)(=O)Nc2nc3ccccc3nc2N2CCc3ccccc3C2)cc1` were -9.3% (inactive), -1.3% (inactive), -5.2% (inactive), 4.5% (inactive) and 4.3% (inactive).
As for `Oc1ccc(Br)cc1C=Nc1ccc2[nH]ncc2c1`, the inhibition in assay [1] was 5.1% (inactive); in assay [2] it was 2.1% (inactive); in assay [3], -2.2% (inactive); with Caspase-3 (Homo sapiens) it was -0.8% (inactive); in assay [4], -3.9% (inactive).
Regarding `COc1ccccc1-c1nnc(-c2ccc(F)cc2)o1`, the inhibition in assay [1] was 33.8% (inactive); in assay [2] it was 38.6% (inactive); in assay [3], 73.8% (active); with Caspase-3 (Homo sapiens), 66.2% (active); in assay [4], 60.3% (active).
